A short description of assay [1]: qHTS for Inhibitors of Plasmodium falciparum (DD2) proliferation (AID 504314).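 For activity, negative = inhibition: parasite DNA measured by SYBR Green fluorescence after red cell lysis; plate controls were DMSO vehicle for no effect and artemisinin wells for full effect.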 Note: potency is the fitted concentration of half-maximal effect. A digest of the protocol: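 Quantitative HTS growth inhibition: SYBR Green I binding to parasite DNA after 72 h drug exposure of infected erythrocytes (0.3% parasitemia, 2.5% hematocrit). Signals normalized per plate to inhibitor and vehicle wells.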
The nature of assay [2]: qHTS for Inhibitors of Plasmodium falciparum (GB4) proliferation (AID 504315). Note: nearly all actives have a fitted effect of over 50% in size. Note: potency is the fitted concentration of half-maximal effect. In a few lines: (§1)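 Erythrocytes infected with P. falciparum line (0.3% parasitemia, 2.5% hematocrit final) incubated with compounds 72 h at 37 °C, 5% CO2; SYBR Green lysis buffer added, fluorescence read next day. Normalized to 0.29 uM artemisinin and DMSO.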
Assay [3] in a line: qHTS for Inhibitors of Plasmodium falciparum (7G8) proliferation (AID 504316). Note: nearly all actives have a fitted effect of over 65% in size. Note: potency is the fitted concentration of half-maximal effect. A digest of the protocol: as §1
Assay [4] is described as follows: qHTS for Inhibitors of Plasmodium falciparum (HB3) proliferation (AID 504318). Note: nearly all actives have a fitted effect of over 60% in size. Note: potency is the fitted concentration of half-maximal effect. A digest of the protocol:
as §1
For orientation: In qHTS, concentration-response curves come from the screen itself.

Assay [5] can be described thus: qHTS for Inhibitors of Plasmodium falciparum (CP250) proliferation (AID 504320). Note: potency is the fitted concentration of half-maximal effect. In a few lines: as §1
For assay [6], the target named is Atrial natriuretic peptide receptor 1 (Homo sapiens) (UniProt P16066). Description: Natriuretic polypeptide receptor (hNpr1) antagonism - Pilot CMLD screen (AID 1347052; calls by dose curve;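 note: HEK293 cells with hNpr1 stimulated by hNppA peptide at 0.1 nM; cGMP level read as GloSensor luciferase luminescence after agonist stimulation; series mostly up to about 9.2 µM; % is set by controls: 0 for no effect and ±100 for the full control effect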).

SMILES strings stand for the structures. Several values for one entry are separate records, joined by “and”; a condition that tells them apart may be missing. Equal entries are not always repeated. Records with an inconclusive call do not appear. Some compounds were tested as several samples or in several runs, with calls that do not always agree. Activity calls are given as the source filed them. Unless noted, calls come from the whole dose curve; as a rule, active = well fitted curve in the direction sought with a large enough effect; inconclusive = small, poorly fitted or top-dose-only effect, or another doubt; inactive = no such curve, though single readings can be large; an effect the other way counts as inactive or inconclusive.

Atrial natriuretic peptide receptor 1 (Homo sapiens), sequence (P16066 whole entry, looked up): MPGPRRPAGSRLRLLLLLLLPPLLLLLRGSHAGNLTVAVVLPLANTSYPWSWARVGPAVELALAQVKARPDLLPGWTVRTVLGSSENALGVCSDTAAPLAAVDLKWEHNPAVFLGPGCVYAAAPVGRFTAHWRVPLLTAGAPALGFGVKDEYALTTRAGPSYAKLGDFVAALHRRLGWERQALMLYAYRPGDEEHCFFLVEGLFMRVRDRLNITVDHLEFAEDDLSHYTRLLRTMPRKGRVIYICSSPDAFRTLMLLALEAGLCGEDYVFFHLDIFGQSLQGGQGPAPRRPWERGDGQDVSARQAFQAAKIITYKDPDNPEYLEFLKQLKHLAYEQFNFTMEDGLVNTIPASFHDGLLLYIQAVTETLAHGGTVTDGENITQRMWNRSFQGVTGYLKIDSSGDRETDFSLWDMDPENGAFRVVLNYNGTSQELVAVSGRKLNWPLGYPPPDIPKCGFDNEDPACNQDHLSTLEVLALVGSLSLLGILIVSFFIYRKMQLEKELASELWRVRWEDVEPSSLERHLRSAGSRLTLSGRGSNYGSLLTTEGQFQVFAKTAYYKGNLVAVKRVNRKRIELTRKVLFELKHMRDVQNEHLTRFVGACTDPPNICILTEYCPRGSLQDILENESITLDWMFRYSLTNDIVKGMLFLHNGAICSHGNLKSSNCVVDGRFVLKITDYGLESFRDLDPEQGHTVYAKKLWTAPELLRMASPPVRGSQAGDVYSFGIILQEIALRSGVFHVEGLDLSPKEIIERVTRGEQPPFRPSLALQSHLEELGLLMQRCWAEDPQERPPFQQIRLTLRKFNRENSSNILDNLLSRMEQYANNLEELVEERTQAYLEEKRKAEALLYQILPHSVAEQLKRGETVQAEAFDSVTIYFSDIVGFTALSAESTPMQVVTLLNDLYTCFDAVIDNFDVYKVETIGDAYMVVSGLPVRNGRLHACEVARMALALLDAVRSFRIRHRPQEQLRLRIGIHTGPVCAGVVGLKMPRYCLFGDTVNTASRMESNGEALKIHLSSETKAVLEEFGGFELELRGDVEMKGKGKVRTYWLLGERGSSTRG

On to `CCCC[C@H]1CN2[C@H](c3ccc(Br)cc3)[C@H](C)CC[C@H]2C(=O)O1`, for which the Potency entry in assay [1], in assay [2], in assay [3], in assay [4], in assay [5] and in assay [6] was “inactive” in each case.

For the compound `COc1ccc([C@]23Cc4cc(C#N)ccc4[C@H](O2)c2c(c4ccc(OC)cc4oc2=O)O3)cc1`, the Potency entry in assay [1], in assay [2], in assay [4], in assay [5] and in assay [6] was “inactive” in each case. Further, the Potency in assay [3] is 1.69 µM (active) and inactive.

For `Cc1ccc([S+](=O)([O-])N[C@@H]2COC(=O)CC=C[C@H](C)COC(=O)N[C@@H](C)C(=O)CC=C[C@H]2C)cc1`, the Potency entry in assay [1], in assay [2], in assay [3], in assay [4], in assay [5] and in assay [6] was “inactive” each time.

`CC(C)=CCCC(C)=CCON=C1C[C@@H](O)[C@@H](O)[C@@H]2[C@H]3C(=O)N(C[C@@H]4CCCO4)C(=O)[C@@H]3CC[C@H]12`: the Potency result in assay [1], in assay [2], in assay [3], in assay [4], in assay [5] and in assay [6] was “inactive” throughout.

As to `C[C@@H]1CC2CCC[C@@H]2[C@]2(O1)C(=O)Nc1cccc(Br)c12` (stereo partly specified), the Potency result in assay [1], in assay [2], in assay [3], in assay [4], in assay [5] and in assay [6] was “inactive” throughout.

For the compound `C=CC[C@@](C(C)=O)(C(=O)OC)[C@@H](NC(=O)OC)c1ccccc1`, the Potency result in assay [1], in assay [2], in assay [3], in assay [4], in assay [5] and in assay [6] was “inactive” each time.

As to `COC(=O)[C@H](COC(C)(C)C)NC(=O)O[C@H]1C(=O)c2ccc(OC)cc2O[C@@H]1c1ccc2c(c1)OCO2`, the Potency entry in assay [1], in assay [2], in assay [3], in assay [4], in assay [5] and in assay [6] was “inactive” in each case.

As to `COC(=O)C1=C(C(=O)OC)[C@@H]2N(C)c3ccccc3[C@@]23C[C@@H](C(=O)OC)N(C(=O)c2ccc(Br)cc2)C3=N1`, the Potency entry in assay [1], in assay [2], in assay [3], in assay [4], in assay [5] and in assay [6] was “inactive” throughout.

As to `CCN1C(=O)NC(c2ccc(Br)cc2)C(C(C)=O)=C1C` (stereo unspecified), the Potency result in assay [1], in assay [2], in assay [3], in assay [4], in assay [5] and in assay [6] was “inactive” in each case.

Take `COC(=O)CC=C1c2ccccc2[C@@H](NC(=O)OC)[C@@H]1C`: the Potency entry in assay [1], in assay [2], in assay [3], in assay [4], in assay [5] and in assay [6] was “inactive” throughout.

Regarding `O=C(OCC(F)(F)F)[C@H](O)[C@@H](O)C(=O)OCC(F)(F)F`, the Potency entry in assay [1], in assay [2], in assay [3], in assay [4], in assay [5] and in assay [6] was “inactive” throughout.

As to `C=CCN1C=C2C(=O)C(C)(OC(=O)C3CCCC3)C(=O)C=C2C=C1c1ccsc1` (stereo unspecified), the Potency entry in assay [1], in assay [2], in assay [3], in assay [4], in assay [5] and in assay [6] was “inactive” in each case.

For the compound `COc1ccc2c(c1)C(NC(=O)C(F)(F)F)CC21CCCCC1` (stereo unspecified), the Potency entry in assay [1], in assay [2], in assay [3], in assay [4], in assay [5] and in assay [6] was “inactive” throughout.

Consider `C[C@@H]1[C@@H](c2ccccc2)Cc2nc3ccccc3nc2C[C@H]1C(=O)N1CCCC1`, for which the Potency result in assay [1], in assay [2], in assay [3], in assay [4], in assay [5] and in assay [6] was “inactive” each time.

Take `CCN1C(=NCc2ccc3c(c2)OCO3)NC(CCc2ccccc2)C(C(=O)OC)=C1C` (stereo unspecified): the Potency entry in assay [1], in assay [2], in assay [3], in assay [4], in assay [5] and in assay [6] was “inactive” in each case.

For the compound `COc1ccc2c(c1)O[C@H](c1ccc3c(c1)OCO3)[C@@H](OC(=O)NCCOc1ccccc1)C2=O`, the Potency result in assay [1], in assay [2], in assay [3], in assay [4], in assay [5] and in assay [6] was “inactive” in each case.

With `CCOC(=O)CN1C(=O)[C@@]2(C[C@@H](C)C[C@@H](C)O2)c2ccccc21`, the Potency result in assay [1], in assay [2], in assay [3], in assay [4], in assay [5] and in assay [6] was “inactive” each time.

Take `COC(=O)[C@H](COC(C)(C)C)NC(=O)O[C@@H]1C(=O)c2ccc(OC)cc2O[C@H]1c1ccc2c(c1)OCO2`: the Potency entry in assay [1], in assay [2], in assay [3], in assay [4], in assay [5] and in assay [6] was “inactive” in each case.

Regarding `CC(=O)OC[C@H]1O[C@H](C#CC2=CCCCC2)C=C[C@H]1OC(C)=O`, the Potency entry in assay [1], in assay [2], in assay [3], in assay [4], in assay [5] and in assay [6] was “inactive” each time.

On to `COC(=O)c1nnc(C(=O)NCc2ccccc2)c2[nH]c3ccccc3c12`, for which the Potency result in assay [1], in assay [2], in assay [3], in assay [4], in assay [5] and in assay [6] was “inactive” throughout.

On to `COCC(=O)C(C(=O)OC)[C@H](CCc1ccccc1)NC(=O)OC` (stereo partly specified), for which the Potency entry in assay [1], in assay [2], in assay [3], in assay [4], in assay [5] and in assay [6] was “inactive” in each case.

For the compound `C=CC1=C2C=C(C3CC3)N(Cc3ccc4c(c3)OCO4)C=C2C(=O)C(C)(OC(=O)c2ccco2)C1=O` (stereo unspecified), the activity, negative = inhibition in assay [1] is 4.05% [at 1.12 µM] (inactive). Also, the Potency entry in assay [2], in assay [3], in assay [4], in assay [5] and in assay [6] was “inactive” in each case.

For `C=CCOC(=O)C(C(C)=O)[C@@H](NC(=O)OC)c1cccs1` (stereo partly specified), the Potency entry in assay [1], in assay [2], in assay [3], in assay [4], in assay [5] and in assay [6] was “inactive” throughout.

On to `COC(=O)CC=C[C@@H](C)[C@H](OC)c1ccccc1Br`, for which the Potency entry was “inactive and 1.5 µM (active)” in assay [1]; “inactive and 1.51 µM (active)” in assay [2]; “inactive and 1.9 µM (active)” in assay [3]; “inactive and 1.9 µM (active)” in assay [4]; “inactive and 1.35 µM (active)” in assay [5]. Besides, the Potency result in assay [6] is “inactive”.

In the case of `COc1ccc(-c2nc3c(c4c2C[C@H](c2ccccc2)OC4)CN(S(=O)(=O)c2ccc(Cl)c4nonc24)CC3)c(C)c1`, the Potency entry in assay [1], in assay [2], in assay [3], in assay [4], in assay [5] and in assay [6] was “inactive” throughout.

Turning to `CC12C=C(C=CC=Cc3ccco3)C(C)(C1)C(C=Cc1ccco1)CC2=O` (stereo unspecified), the Potency result in assay [1], in assay [2], in assay [3], in assay [4], in assay [5] and in assay [6] was “inactive” throughout.

The values are drawn from PubChem BioAssay (NCATS).
